# Results as given in PubChem BioAssay AID1159580 (chemical genetic matrix, 2015).
# The campaign covered roughly 5,500 compounds. About 2,000 (36%) were called active. Roughly 18% stayed inconclusive and do not appear here. The list shows a part of the results. Unmarked numbers belong to inactive results. No stated cut-off is given here; in the data, active means normalized growth mostly below about 0.91 (no sharp cut-off); inconclusive means no clear call, values can overlap the other calls; inactive means mostly above about 0.92.
# Assay: chemical genetic growth profiling, strain panel (AID 1159580);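 further: tested at 20 µM; growth read once vehicle control cultures reached saturation at 30 °C; 1 = growth at the plate median or of vehicle wells; lower values mean less growth of the strain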
# Conditions: growth OD
# [1] = S. cerevisiae deletion strains, locus YBR021W, strain FUR4, active compounds read low
# [2] = S. cerevisiae deletion strains, locus YBR229C, strain ROT2, active compounds read low
# [3] = S. cerevisiae deletion strains, locus YCL029C, strain bik1, active compounds read low
# [4] = S. cerevisiae deletion strains, locus YDL035C, strain GPR1, active compounds read low
# [5] = S. cerevisiae deletion strains, locus YDL074C, strain BRE1, active compounds read low
# [6] = S. cerevisiae deletion strains, locus YDL101C, strain DUN1, active compounds read low
# [7] = S. cerevisiae deletion strains, locus YDL134C, strain PPH21, active compounds read low
# [8] = S. cerevisiae deletion strains, locus YDL185W, strain tfp1, active compounds read low
# [9] = S. cerevisiae deletion strains, locus YDL192W, strain arf1, active compounds read low
# [10] = S. cerevisiae deletion strains, locus YDR101C, strain arx1, active compounds read low
# [11] = S. cerevisiae deletion strains, locus YDR162C, strain NBP2, active compounds read low
# [12] = S. cerevisiae deletion strains, locus YDR318W, strain mcm21, active compounds read low
# [13] = S. cerevisiae deletion strains, locus YDR388W, active compounds read low
# [14] = S. cerevisiae deletion strains, locus YDR502C, strain sam2, active compounds read low
# [15] = S. cerevisiae deletion strains, locus YEL061C, strain CIN8, active compounds read low
# [16] = S. cerevisiae deletion strains, locus YER110C, active compounds read low
# [17] = S. cerevisiae deletion strains, locus YER155C, strain BEM2, active compounds read low
# [18] = S. cerevisiae deletion strains, locus YER167W, strain BCK2, active compounds read low
# [19] = S. cerevisiae deletion strains, locus YGL078C, strain dbp3, active compounds read low
# [20] = S. cerevisiae deletion strains, locus YGL086W, strain mad1, active compounds read low
# [21] = S. cerevisiae deletion strains, locus YGL248W, strain PDE1, active compounds read low
# [22] = S. cerevisiae deletion strains, locus YGR078C, strain PAC10, active compounds read low
# [23] = S. cerevisiae deletion strains, locus YGR135W, strain pre9, active compounds read low
# [24] = S. cerevisiae deletion strains, locus YGR252W, strain gcn5, active compounds read low
# [25] = S. cerevisiae deletion strains, locus YHR030C, strain SLT2, active compounds read low
# [26] = S. cerevisiae deletion strains, locus YHR079C, strain IRE1 (second series), active compounds read low
# [27] = S. cerevisiae deletion strains, locus YHR094C, strain hxt1, active compounds read low
# [28] = S. cerevisiae deletion strains, locus YHR129C, strain ARP1, active compounds read low
# [29] = S. cerevisiae deletion strains, locus YHR200W, strain rpn10, active compounds read low
# [30] = S. cerevisiae deletion strains, locus YIL066C, strain RNR3, active compounds read low
# [31] = S. cerevisiae deletion strains, locus YIL073C, strain SPO22, active compounds read low
# [32] = S. cerevisiae deletion strains, locus YIL125W, strain kgd1, active compounds read low
# [33] = S. cerevisiae deletion strains, locus YIR030C, strain dcg1, active compounds read low
# [34] = S. cerevisiae deletion strains, locus YJL095W, strain BCK1, active compounds read low
# [35] = S. cerevisiae deletion strains, locus YJL134W, strain LCB3, active compounds read low
# [36] = S. cerevisiae deletion strains, locus YJL168C, strain set2, active compounds read low
# [37] = S. cerevisiae deletion strains, locus YJL187C, strain SWE1 (second series), active compounds read low
# [38] = S. cerevisiae deletion strains, locus YKL009W, strain mrt4, active compounds read low
# [39] = S. cerevisiae deletion strains, locus YKL068W, active compounds read low
# [40] = S. cerevisiae deletion strains, locus YKL085W, strain MDH1 (second series), active compounds read low
# [41] = S. cerevisiae deletion strains, locus YKL085W, strain MDH1, active compounds read low
# [42] = S. cerevisiae deletion strains, locus YKL190W, strain CNB1, active compounds read low
# [43] = S. cerevisiae deletion strains, locus YKR001C, strain vps1, active compounds read low
# [44] = S. cerevisiae deletion strains, locus YLR039C, strain RIC1, active compounds read low
# [45] = S. cerevisiae deletion strains, locus YLR058C, strain SHM2, active compounds read low
# [46] = S. cerevisiae deletion strains, locus YLR102C, strain apc9, active compounds read low
# [47] = S. cerevisiae deletion strains, locus YLR268W, strain sec22, active compounds read low
# [48] = S. cerevisiae deletion strains, locus YLR342W, strain FKS1 (second series), active compounds read low
# [49] = S. cerevisiae deletion strains, locus YLR371W, strain rom2, active compounds read low
# [50] = S. cerevisiae deletion strains, locus YLR418C, strain cdc73, active compounds read low
# [51] = S. cerevisiae deletion strains, locus YML016C, strain PPZ1, active compounds read low
# [52] = S. cerevisiae deletion strains, locus YML032C, strain rad52, active compounds read low
# [53] = S. cerevisiae deletion strains, locus YML124C, strain tub3, active compounds read low
# [54] = S. cerevisiae deletion strains, locus YMR078C, strain ctf18, active compounds read low
# [55] = S. cerevisiae deletion strains, locus YMR223W, strain ubp8, active compounds read low
# [56] = S. cerevisiae deletion strains, locus YMR263W, strain SAP30, active compounds read low
# [57] = S. cerevisiae deletion strains, locus YMR307W, strain GAS1, active compounds read low
# [58] = S. cerevisiae deletion strains, locus YNL067W, strain RPL9B, active compounds read low
# [59] = S. cerevisiae deletion strains, locus YNL233W, strain BNI4, active compounds read low
# [60] = S. cerevisiae deletion strains, locus YNL250W, strain rad50, active compounds read low
# [61] = S. cerevisiae deletion strains, locus YNL271C, strain bni1, active compounds read low
# [62] = S. cerevisiae deletion strains, locus YNL298W, strain CLA4, active compounds read low
# [63] = S. cerevisiae deletion strains, locus YNL307C, strain MCK1, active compounds read low
# [64] = S. cerevisiae deletion strains, locus YNR052C, strain pop2, active compounds read low
# [65] = S. cerevisiae deletion strains, locus YOL006C, strain TOP1, active compounds read low
# [66] = S. cerevisiae deletion strains, locus YOL012C, strain htz1
# [67] = S. cerevisiae deletion strains, locus YOL147C, strain pex11, active compounds read low
# [68] = S. cerevisiae deletion strains, locus YOR061W, strain CKA2, active compounds read low
# [69] = S. cerevisiae deletion strains, locus YOR069W, strain VPS5, active compounds read low
# [70] = S. cerevisiae deletion strains, locus YOR136W, strain idh2, active compounds read low
# [71] = S. cerevisiae deletion strains, locus YOR144C, strain elg1, active compounds read low
# [72] = S. cerevisiae deletion strains, locus YOR184W, strain ser1, active compounds read low
# [73] = S. cerevisiae deletion strains, locus YOR316C, strain cot1, active compounds read low
# [74] = S. cerevisiae deletion strains, locus YPL241C, strain CIN2, active compounds read low
# [75] = S. cerevisiae deletion strains, locus YPR119W, strain clb2, active compounds read low
# [76] = S. cerevisiae deletion strains, locus YPR141C, strain kar3, active compounds read low
# [77] = S. cerevisiae deletion strains, locus YPR163C, strain tif3, active compounds read low
# [78] = S. cerevisiae deletion strains, locus YPR167C, strain met16, active compounds read low
# [79] = S. cerevisiae deletion strains, strain wtn01, active compounds read low
# [80] = S. cerevisiae strains, strain wild type, active compounds read low
smiles,measurement,setting,value
COc1c(C(=O)O)ccc2c1CCC(C)(C)O2,normalized growth,[1],1.03
same,normalized growth,[2],1.02
same,normalized growth,[3],1.01
same,normalized growth,[4],1.09
same,normalized growth,[5],1.13
same,normalized growth,[6],1.02
same,normalized growth,[7],1.07
same,normalized growth,[8],0.976
same,normalized growth,[9],1.03
same,normalized growth,[10],0.999
same,normalized growth,"S. cerevisiae deletion strains, locus YDR150W, strain NUM1, active compounds read low",1.04
same,normalized growth,[11],1.05
same,normalized growth,[12],0.987
same,normalized growth,[13],0.987
same,normalized growth,[14],0.981
same,normalized growth,[15],1.03
same,normalized growth,[16],0.997
same,normalized growth,[17],0.984
same,normalized growth,[18],1.01
same,normalized growth,[19],0.964
same,normalized growth,[20],1
same,normalized growth,[21],1.06
same,normalized growth,[22],1.06
same,normalized growth,[23],0.994
same,normalized growth,"S. cerevisiae deletion strains, locus YGR229C, strain SMI1, active compounds read low",1.2 [resistant] (active)
same,normalized growth,[24],1.06
same,normalized growth,[25],1.02
same,normalized growth,[26],0.982
same,normalized growth,[27],0.987
same,normalized growth,[28],1.02
same,normalized growth,[29],1
same,normalized growth,[30],1.04
same,normalized growth,[31],1.12
same,normalized growth,[32],0.957
same,normalized growth,[33],0.982
same,normalized growth,[34],1.1
same,normalized growth,[35],1.01
same,normalized growth,[36],0.988
same,normalized growth,[37],1.03
same,normalized growth,[38],0.995
same,normalized growth,[39],0.922 (active)
same,normalized growth,[40],0.955
same,normalized growth,[41],0.955
same,normalized growth,[42],1.02
same,normalized growth,[43],1.04
same,normalized growth,[44],1.19
same,normalized growth,[45],1.04
same,normalized growth,[46],0.986
same,normalized growth,"S. cerevisiae deletion strains, locus YLR262C, strain YPT6, active compounds read low",1.22
same,normalized growth,[47],0.989
same,normalized growth,"S. cerevisiae deletion strains, locus YLR330W, strain CHS5, active compounds read low",1.03
same,normalized growth,[48],1.07
same,normalized growth,[49],1.01
same,normalized growth,[50],1.07
same,normalized growth,[51],1.02
same,normalized growth,[52],0.991
same,normalized growth,[53],0.975
same,normalized growth,[54],0.983
same,normalized growth,[55],1
same,normalized growth,[56],1.01
same,normalized growth,[57],1.03
same,normalized growth,[58],0.992
same,normalized growth,[59],1.08
same,normalized growth,[60],0.956
same,normalized growth,[61],0.995
same,normalized growth,[62],0.993
same,normalized growth,[63],0.989
same,normalized growth,"S. cerevisiae deletion strains, locus YNL322C, strain KRE1, active compounds read low",1.02
same,normalized growth,[64],0.981
same,normalized growth,[65],1.43
same,normalized growth,[66],0.918
same,normalized growth,[67],0.98
same,normalized growth,[68],1.02
same,normalized growth,[69],1.01
same,normalized growth,[70],0.993
same,normalized growth,[71],0.981
same,normalized growth,[72],1.04
same,normalized growth,[73],0.977
same,normalized growth,[74],1.02
same,normalized growth,[75],0.983
same,normalized growth,[76],0.942
same,normalized growth,[77],0.986
same,normalized growth,[78],0.98
same,normalized growth,[79],1.01
same,normalized growth,[80],1.06
COc1c(C2COc3cc4c(cc3C2=O)CC(O)C(C)(C)O4)ccc2c1CCC(C)(C)O2 (configuration not stated),normalized growth,[1],0.992
same,normalized growth,[2],1.01
same,normalized growth,[3],1.01
same,normalized growth,[4],1.02
same,normalized growth,[5],1.05
same,normalized growth,[6],1.02
same,normalized growth,[7],1.05
same,normalized growth,[8],1.05
same,normalized growth,[9],1.01
same,normalized growth,[10],0.982
same,normalized growth,[11],1.02
same,normalized growth,[12],1.01
same,normalized growth,[13],1.03
same,normalized growth,[14],1.04
same,normalized growth,[15],1.01
same,normalized growth,[16],1.02
same,normalized growth,[17],1.02
same,normalized growth,[18],1.01
same,normalized growth,[19],1.02
same,normalized growth,[20],1.01
same,normalized growth,[21],1.06
same,normalized growth,[22],1.02
same,normalized growth,[23],1.07
same,normalized growth,[24],1.04
same,normalized growth,[25],1.01
same,normalized growth,[26],1.02
same,normalized growth,[27],1
same,normalized growth,[28],1.02
same,normalized growth,[29],1.03
same,normalized growth,[30],1.04
same,normalized growth,[31],1.08
same,normalized growth,[32],1.01
same,normalized growth,[33],1.03
same,normalized growth,[34],1.05
same,normalized growth,[35],0.995
same,normalized growth,[36],1.03
same,normalized growth,[37],1.04
same,normalized growth,"S. cerevisiae deletion strains, locus YJR043C, strain POL32, active compounds read low",1.01
same,normalized growth,[38],1.01
same,normalized growth,[39],1.01
same,normalized growth,[40],1.01
same,normalized growth,[41],1.01
same,normalized growth,[42],1.01
same,normalized growth,[43],1.04
same,normalized growth,[44],1.11
same,normalized growth,[45],1.02
same,normalized growth,[46],1.01
same,normalized growth,[47],0.997
same,normalized growth,[48],1.04
same,normalized growth,[49],1.03
same,normalized growth,[50],1.08
same,normalized growth,[51],1
same,normalized growth,[52],1.01
same,normalized growth,[53],1
same,normalized growth,[54],1.02
same,normalized growth,[55],1.02
same,normalized growth,[56],1
same,normalized growth,[57],1.13
same,normalized growth,[58],1.01
same,normalized growth,"S. cerevisiae deletion strains, locus YNL153C, strain GIM3, active compounds read low",1.06
same,normalized growth,[59],1.04
same,normalized growth,[60],1.05
same,normalized growth,[61],1.01
same,normalized growth,[62],1.02
same,normalized growth,[63],1.01
same,normalized growth,[64],1.03
same,normalized growth,[65],1.06
same,normalized growth,[66],0.808
same,normalized growth,[67],1
same,normalized growth,[68],1.01
same,normalized growth,[69],1.01
same,normalized growth,[70],1.02
same,normalized growth,[71],1.01
same,normalized growth,[72],0.971
same,normalized growth,[73],1.01
same,normalized growth,[74],0.99
same,normalized growth,[75],1.02
same,normalized growth,[76],1.01
same,normalized growth,[77],1.03
same,normalized growth,[78],1.04
same,normalized growth,[79],1
same,normalized growth,[80],1.03
